This note sets out measurements from PubChem BioAssay AID2685 (National Center for Advancing Translational Sciences (NCATS), 2010).

Each structure is given as a SMILES string. In all, about 320,000 compounds went through this assay and about 2,100 (0.66%) were called active. Inconclusive results (about 53%) are left out. The call rests on the fitted dose curve; in most records, active means well fitted inhibition curve with a large enough effect in the signal ratio, with a control signal flat (not every such curve was filed as active); inconclusive means small, poorly fitted or top-dose-only effect, or effect the other way, or a change in a side signal; inactive means flat fitted curve, though single readings scatter; the % refers to the signal ratio. The sample as a whole holds a higher share of actives than the screen did.
Potency means the concentration at half of the fitted maximal effect.

This assay in a line: qHTS Assay for Lipid Storage Modulators in Drosophila S3 Cells.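 On cell number change: cells counted by Cell Tracker Red CMTPX staining in the red channel.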 On lipid storage change, negative = inhibition: on the % scale 0 is the no-effect control and ±100 the full control effect. The following applies: BODIPY lipid droplet fluorescence, 18-24 h, cells fed with added oleic acid; cell number change: measured here: cell count max response; series mostly up to 46.1 µM; lipid storage change, negative = inhibition: at the top concentration. Summed up: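 Drosophila S3 cells loaded with oleic acid (400 uM, as added) and compounds at several concentrations; lipid droplets imaged by 488-nm laser-scanning cytometry, 500–530 nm intensity and object ratio to cell channel. Percent activity normalized to 20 uM Triacsin C.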
For orientation: In qHTS, concentration-response curves come from the screen itself.
Consider `CC1(O)CC(=O)N(c2ccccc2)O1` (stereo not drawn), for which the “lipid storage change, negative = inhibition” value is -7.45% (inactive) and the cell number change was 5.56%. On to `COC(=O)C1=C(C)C(c2cccs2)NC(=O)N1C` (stereo not drawn), for which the compound was classed as inactive and the cell number change was 10.6%. For `CCCNC(=O)Cn1cnc2sc(C(=O)N3CCN(Cc4ccc5c(c4)OCO5)CC3)c(C)c2c1=O`, the “lipid storage change, negative = inhibition” value was 5.05% (inactive) and the cell number change is 8.92%.

As to `CC(=O)c1ccc(S(=O)(=O)NC2CCSc3ccccc32)cc1` (stereo not drawn), the “lipid storage change, negative = inhibition” value was 34% (inactive) and the cell number change was 11.1%. For the compound `COc1ccc(NC(=O)c2cc(S(=O)(=O)N3CCCCC3)ccc2OC)cc1`, the “lipid storage change, negative = inhibition” value was -28.8% (inactive) and the cell number change was -15.6%. In the case of `CC1=CN2C(=N)/C(=C/c3ccc(C)o3)C(=O)N=C2S1`, the “lipid storage change, negative = inhibition” value is -1.21% (inactive) and the cell number change is -10.7%. Taken in the same sequence, the figures for `COc1ccc(/C=C/c2nc(-c3ccccc3)cc(=O)[nH]2)cc1` were -10.7% (inactive) and -10.9%. Taken in the same sequence, the figures for `CCOC(=O)C(=O)C1=C(N2CCOCC2)/C(=C\c2cccc([N+](=O)[O-])c2)CC1` were 4.84% (inactive) and -9.52%.

For the compound `Cc1cccc(C)c1NC(=O)CN(C)C(=O)/C=C/c1cccs1`, the “lipid storage change, negative = inhibition” value was 26% (inactive) and the cell number change is -17%. Consider `C=C(C)Cn1c(-c2ccncc2)n[nH]c1=S`, for which the “lipid storage change, negative = inhibition” value is 1.47% (inactive) and the cell number change was -24.7%. The like results for `COc1ccc(-n2c(-c3cccc(C)c3[N+](=O)[O-])n[nH]c2=S)cc1` were, in that order, -20.3% (inactive) and 2.37%.

As for `C=C(C)C(=O)N1CC2(CC(c3cccc(NC(=O)CC(c4ccccc4)c4ccccc4)c3)=NO2)C[C@H]1C(N)=O` (stereo partly drawn), the compound was classed as inactive and the cell number change is -5.55%.

`O=C(/C=C/c1ccc(F)cc1)NCc1cccs1`: the “lipid storage change, negative = inhibition” value is 20.7% (inactive) and the cell number change was 12.4%. Take `CCN(C(=O)COC(=O)CCOc1ccccc1)c1c(N)n(Cc2ccccc2)c(=O)[nH]c1=O`: the “lipid storage change, negative = inhibition” value is 6.7% (inactive) and the cell number change is 3.61%. Taken in the same sequence, the figures for `COc1ccc(CCNC(=O)CN(Cc2ccc(Cl)cc2)S(C)(=O)=O)cc1` were -18.7% (inactive) and -16.1%. In the case of `O=C1S/C(=C\c2ccccc2)C(=O)N1CC(O)Cn1c2ccccc2c2ccccc21` (stereo not drawn), the Potency was 9.2 µM (active) and the cell number change is 8.53%. For `Cc1noc(C)c1COc1ccc(C(=O)NNC(=O)c2ccccc2)cc1`, the “lipid storage change, negative = inhibition” value is 12.6% (inactive) and the cell number change is 2.9%. Take `COc1ccc(N2CCN(C(=O)CSc3nc4ccccc4c(=O)[nH]3)CC2)cc1`: the compound was called inactive and the cell number change was -2.61%. Consider `Cc1ccc(SCc2nc3ccccc3n2CC(=O)Nc2c(C)cccc2C)cc1`, for which the “lipid storage change, negative = inhibition” value was -6.68% (inactive) and the cell number change was 5.98%. Regarding `Cn1c(=O)oc2cc(S(=O)(=O)NCc3ccco3)ccc21`, the “lipid storage change, negative = inhibition” value was 1.46% (inactive) and the cell number change is 0.921%. Take `O=C1/C(=C/c2ccccc2)SC(=S)N1CCCC(=O)N1CCCCC1CCO` (stereo not drawn): the Potency was 18.4 µM (active) and the cell number change is 5.19%. On to `COc1cc(/C=C2\SC(N3CCc4ccccc4C3)=NC2=O)cc(OC)c1OC`, for which the “lipid storage change, negative = inhibition” value was 23.5% (inactive) and the cell number change was 4.12%.

Turning to `COC(=O)C1=C(C)NC2=C(C(=O)c3ccccc32)C1c1cccc(OC)c1` (stereo not drawn), the “lipid storage change, negative = inhibition” value is -1.78% (inactive) and the cell number change was -11.6%. The like results for `COc1ccc(-c2cc(-c3ccccc3)nc(SCC(=O)Nc3nccs3)c2C#N)cc1` were, in that order, 11.7% (inactive) and 6.74%. The like results for `CC1=CC(=Nc2c(C)n(C)n(-c3ccccc3)c2=O)C=CC1=O` were, in that order, -9.72% (inactive) and 4.9%. For `O=C(NC(Cc1ccccc1)C(=O)O)/C(=C/c1ccccc1)NC(=O)c1ccccc1` (stereo not drawn), the “lipid storage change, negative = inhibition” value is -12.2% (inactive) and the cell number change turned out to be -7.82%. Taken in the same sequence, the figures for `CC(C)CC(=O)Nc1cccc(-c2nc3ncccc3o2)c1` were 8.93% (inactive) and -6.34%.

`CC(=O)N(C(C)=O)c1nc(-c2ccccc2)cn1/N=C/c1ccccc1`: the Potency is 1.64 µM (active) and the cell number change was -51.6%. On to `COc1ccc2oc(C(=O)OC(C)C(=O)Nc3ccc(N4CCOCC4)cc3)c(C)c2c1` (stereo not drawn), for which the Potency is 7.31 µM (active) and the cell number change was -30.5%.

For `CC1CCN(C(=O)c2ccc3c(Cl)c4c(nc3c2)CCCC4)CC1`, the “lipid storage change, negative = inhibition” value was -0.435% (inactive) and the cell number change was 2.72%.

Consider `COc1cccc(-n2c(SCC(=O)OC(C)C)nnc2-c2cccnc2)c1`, for which the call was inactive. For the compound `CCNC(=S)N1CCc2cc(OC)c(OC)cc2C1COc1ccccc1OC` (stereo not drawn), the Potency was 11.6 µM (active) and the cell number change was found to be -25.8%.

For `O=C(C1CCN(S(=O)(=O)c2cnc[nH]2)CC1)N1CCN(Cc2ccc3c(c2)OCO3)CC1`, the Potency is 5.8 µM (active) and the cell number change is 1.49%. For the compound `COc1ccc(NC2CCCN(C(=O)CN3C(=O)c4ccccc4C3=O)C2)cc1OC` (stereo not drawn), the Potency was 18.4 µM (active) and the cell number change was -13.7%.

Consider `Cc1ccc2nc(SCC(=O)N3CCOCC3)[nH]c2c1`, for which the outcome was inactive and the cell number change worked out at -6.28%. Turning to `COc1ccc(N2CC(C)Cn3c2nc2c3c(=O)n(CCN3CCOCC3)c(=O)n2C)cc1` (stereo not drawn), the Potency is 2.06 µM (active) and the cell number change was determined as 5.05%.

Take `Cc1ccc(-c2cc(C(F)(F)F)n3ncc(C(=O)NCc4ccco4)c3n2)cc1`: the “lipid storage change, negative = inhibition” value is -6.97% (inactive) and the cell number change is -26.7%.

Turning to `O=C(CN1C(=O)COc2ccccc21)N1CCOCC1`, the compound was called inactive.

`Cc1ccc(-c2ccc(=O)n(CCC(=O)N3CCN(Cc4ccccc4)CC3)n2)cc1`: the result was inactive. As to `CCN(CC)CCNC(=O)CCn1nc(-c2ccc(Cl)cc2)ccc1=O`, the “lipid storage change, negative = inhibition” value was -4.06% (inactive) and the cell number change is 9.34%. The like results for `CCCc1cc(=O)oc2cc(C)cc(OCC(=O)NCCCn3ccnc3)c12` were, in that order, -24.1% (inactive) and 0.597%. Take `O=C(C1=C(O)C(=O)N(CC2CCCO2)C1c1ccccc1Cl)c1ccco1` (stereo not drawn): the Potency is 6.51 µM (active) and the cell number change was -3.95%. On to `CCOC(=O)/C(C#N)=C/N1CCOCC1`, for which the “lipid storage change, negative = inhibition” value was -5.47% (inactive) and the cell number change is -2.81%. Taken in the same sequence, the figures for `CC(=O)Nc1ccc(NC(=O)CSc2ccc([N+](=O)[O-])cn2)cc1` were 8.29% (inactive) and 0.135%. For `CCCCSc1nc2sc3c(c2c(=O)n1-c1ccc(C)cc1)CCN(C)C3`, the “lipid storage change, negative = inhibition” value was -30% (inactive) and the cell number change was found to be 14.8%. With `COC(=O)C(Cc1ccccc1)NC(=O)CNC(=O)c1sc2ccccc2c1Cl` (stereo not drawn), the Potency is 1.84 µM (active) and the cell number change is -4.58%. Consider `COC(=O)c1c(SCC(=O)Nc2ccc(C)cc2)nc(=O)[nH]c1C`, for which the “lipid storage change, negative = inhibition” value was -0.206% (inactive) and the cell number change was 11%. Taken in the same sequence, the figures for `C=C1CCN(C(C(=O)OC)C(C)C)S(=O)(=O)c2ccccc21` (stereo not drawn) were -1.62% (inactive) and 0.159%.
